“And” between values parts separate entries of the source, which are not always exact repeats. Identical values can stand only once. Records with an inconclusive call do not appear. More than one record can exist for a structure, and the calls need not agree. The source made the active and inactive calls. Unless noted, the call rests on the fitted dose curve; in most records, active means well fitted curve in the direction sought with a large enough effect; inconclusive means small, poorly fitted or top-dose-only effect, or another doubt; inactive means no such curve, though single readings can be large; an effect the other way counts as inactive or inconclusive.
Legend:
[1] = target: 3',5'-cyclic-AMP phosphodiesterase 4B (Homo sapiens) (UniProt Q07343); assay: qHTS Assay for Inhibitors of PDE-IV (AID 607; active means well fitted activation curve with a large enough effect in the main read-out, with a control signal flat, not every such curve was filed as active)
Sequence of 3',5'-cyclic-AMP phosphodiesterase 4B (Homo sapiens) (Q07343 whole entry, looked up): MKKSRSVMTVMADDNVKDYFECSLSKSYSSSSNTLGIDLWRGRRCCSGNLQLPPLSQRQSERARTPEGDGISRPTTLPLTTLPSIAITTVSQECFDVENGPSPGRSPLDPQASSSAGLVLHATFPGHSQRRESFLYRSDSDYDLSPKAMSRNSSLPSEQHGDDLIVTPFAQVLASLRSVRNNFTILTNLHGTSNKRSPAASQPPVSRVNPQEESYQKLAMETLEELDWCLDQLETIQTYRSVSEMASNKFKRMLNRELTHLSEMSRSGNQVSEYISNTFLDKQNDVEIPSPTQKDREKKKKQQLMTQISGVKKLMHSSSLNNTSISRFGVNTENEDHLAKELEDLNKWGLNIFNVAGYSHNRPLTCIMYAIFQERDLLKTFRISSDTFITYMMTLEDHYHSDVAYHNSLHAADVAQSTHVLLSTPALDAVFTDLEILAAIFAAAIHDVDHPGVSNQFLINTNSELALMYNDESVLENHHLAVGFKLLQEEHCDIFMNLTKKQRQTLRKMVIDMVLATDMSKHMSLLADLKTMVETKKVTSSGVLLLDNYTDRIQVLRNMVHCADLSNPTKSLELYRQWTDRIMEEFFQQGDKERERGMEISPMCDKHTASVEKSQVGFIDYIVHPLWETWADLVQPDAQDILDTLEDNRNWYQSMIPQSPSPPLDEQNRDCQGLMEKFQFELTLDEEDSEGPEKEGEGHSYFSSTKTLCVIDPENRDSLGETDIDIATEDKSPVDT
Outline: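 Live HEK293 cells with a modified cyclic nucleotide-gated (CNG) channel report intracellular cAMP via membrane-potential dye fluorescence (ex 535/em 590 nm). Endogenous PDE-IV was targeted. Compounds were tested at up to 22.9 uM final; RO 20-1724 100 uM served as control.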

[2] = Cellular Toxicity (caspase-3) HepG2 (AID 654);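 further: cells exposed to compound for 16 hours before reading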
Outline: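 Luminescent Caspase-Glo 3/7 readout after 16 hr compound exposure of human hepatocellular carcinoma HepG2 cells at 37 °C; qHTS concentration-response, normalized DMSO = 0%, 100 uM tamoxifen = 100%; AC50 by standard Hill equation.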

[3] = Cellular Toxicity (caspase-3) Jurkat (AID 655);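 further: cells exposed to compound for 16 h at 37 °C before reading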
Outline: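 Jurkat cells (5000/well) in complete medium exposed 16 h at 37 C; caspase-3/7 activity read by Caspase-Glo luminescence after 20 min at room temperature. Normalized to DMSO and 100 uM tamoxifen; AC50 from Hill fits.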

[4] = Cellular Toxicity (caspase-3) HUV-EC-C (AID 656)
Outline: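 HUV-EC-C cells (1000/well) in complete medium, compound-treated 16 h at 37 °C; caspase-3/7 activity read by Caspase-Glo 3/7 luminescence. Normalized to DMSO (basal) and 100 uM tamoxifen (100%); AC50 from Hill-equation concentration-response fits.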

[5] = Cellular Toxicity (caspase-3) SHSY5Y (AID 657)
Outline: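 SH-SY5Y human neuroblastoma cells, 1500/well, exposed to compound for 16 hours at 37 °C in complete medium. Caspase-3/7 activity read by Caspase-Glo luminescence after 1 hr at room temperature, normalized to DMSO and 10 uM staurosporine; AC50 from Hill fit.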

[6] = Cellular Toxicity (caspase-3) BJ (AID 658)
Outline: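 Caspase-Glo 3/7 luminescence, read 1 hr after reagent at room temperature, in normal BJ fibroblasts exposed 16 hours at 37 °C. AC50 values from Hill-equation concentration-response, scaled between DMSO basal and 10 uM staurosporine as 100%.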

[7] = Cellular Toxicity (caspase-3) MRC-5 (AID 659)
Outline: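 Luminescent Caspase-Glo 3/7 read-out (1 h, room temperature) after a 16 h, 37 °C compound exposure of MRC-5 lung fibroblasts at 1500 cells/well. Concentration-response AC50 from Hill equation; 0% DMSO, 100% 10 uM staurosporine.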

[8] = Cellular Toxicity (caspase-3) SK-N-SH (AID 661)
Outline: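 Luminescent Caspase-Glo 3/7 read-out after 16 hr compound exposure of SK-N-SH neuroblastoma cells at 37 °C. Signal increase normalized to DMSO (basal) and 10 uM staurosporine (100%); AC50 from Hill equation fits of qHTS concentration-response data.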

[9] = Cellular Toxicity (caspase-3) H-4-II-E (AID 663); details: Potency: caspase-3 activation;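 further: cells exposed to compound for 16 hr before readout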
Outline: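 Caspase 3/7 activation measured by luminescent aminoluciferin substrate cleavage after 16 hr compound treatment of H-4-II-E cells in complete medium. Increase normalized between DMSO (basal) and 100 uM tamoxifen (100%); Hill-equation AC50 from concentration-response.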

[10] = Cellular Toxicity (caspase-3) Hek293 (AID 664);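 further: cells exposed to compound for 16 h at 37 °C before readout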
Outline: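 Luminescent Caspase-Glo 3/7 readout (aminoluciferin release) in HEK293 cells after 16 h compound treatment, 37 °C. Normalization: DMSO = basal, 100 uM tamoxifen = 100% stimulation. Concentration-response fitted with standard Hill equation for AC50.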

[11] = Cellular Toxicity (caspase-3) N2a (AID 665);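 further: compound exposure lasted 16 h at 37 °C before readout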
Outline: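 Luminescent Caspase-Glo 3/7 readout in N2a mouse neuroblastoma cells after 16 h compound exposure at 37 °C. Signal scaled to DMSO (basal) and 10 uM staurosporine (100%). Concentration-response fitted with Hill equation for AC50.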

[12] = Cellular Toxicity (caspase-3) NIH 3T3 (AID 666)
Outline: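 NIH 3T3, 1000 cells/well, 5 hr settle then 16 hr compound at 37°C; Caspase-Glo 3/7, 20 min RT, luminescence. DMSO = basal, 100 uM tamoxifen = 100%. Hill-equation AC50, qHTS.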

[13] = Cellular Toxicity (caspase-3) Renal Proximal Tubule (AID 667);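 further: cells exposed to compound for 16 hours at 37 °C before detection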
Outline: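 Freshly isolated primary rat kidney proximal tubule cells, 1000/well, treated 16 hr at 37 °C, then Caspase-Glo 3/7 luminescence after 1 hr. Normalized to DMSO and 10 uM staurosporine; AC50 from Hill fit.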

[14] = target: Cytochrome P450 3A4 (Homo sapiens) (UniProt P08684); assay: qHTS Assay for Inhibitors and Substrates of Cytochrome P450 3A4 (AID 884); further: nearly all actives have a fitted effect of over 50% in size; further: potency means the concentration at half of the fitted maximal effect
Sequence of Cytochrome P450 3A4 (Homo sapiens) (P08684 whole entry, looked up): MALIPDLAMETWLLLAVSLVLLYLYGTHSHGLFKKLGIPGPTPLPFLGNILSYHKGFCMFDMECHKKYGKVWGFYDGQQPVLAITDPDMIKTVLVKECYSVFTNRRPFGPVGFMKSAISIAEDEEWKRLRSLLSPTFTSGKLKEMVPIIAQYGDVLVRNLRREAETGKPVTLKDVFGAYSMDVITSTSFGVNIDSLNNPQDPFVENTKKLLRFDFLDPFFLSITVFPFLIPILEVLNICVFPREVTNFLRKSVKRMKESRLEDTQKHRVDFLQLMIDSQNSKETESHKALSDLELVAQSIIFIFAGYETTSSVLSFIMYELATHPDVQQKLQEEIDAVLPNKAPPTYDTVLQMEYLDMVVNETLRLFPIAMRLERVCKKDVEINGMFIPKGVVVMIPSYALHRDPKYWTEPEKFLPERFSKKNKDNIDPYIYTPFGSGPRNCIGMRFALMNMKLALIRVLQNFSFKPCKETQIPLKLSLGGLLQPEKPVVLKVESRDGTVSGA
Outline: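 Luminescent readout of luciferin produced by CYP3A4 (20 nM) dealkylation of Luciferin-PPXE, 25 uM (its KM). NADPH-driven reaction ran 60 min at RT after 10 min compound preincubation; data scaled to 57 uM ketoconazole as 100% inhibition.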

[15] = target: Guanine nucleotide-binding protein G(i) subunit alpha-1 (Homo sapiens) (UniProt P63096); assay: qHTS Assay for Inhibitors of RGS12 GoLoco Motif Activity (Green Fluorophore) (AID 879);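 further: negative values mean loss of peptide binding seen as reduced polarization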
Sequence of Guanine nucleotide-binding protein G(i) subunit alpha-1 (Homo sapiens) (P63096 whole entry, looked up): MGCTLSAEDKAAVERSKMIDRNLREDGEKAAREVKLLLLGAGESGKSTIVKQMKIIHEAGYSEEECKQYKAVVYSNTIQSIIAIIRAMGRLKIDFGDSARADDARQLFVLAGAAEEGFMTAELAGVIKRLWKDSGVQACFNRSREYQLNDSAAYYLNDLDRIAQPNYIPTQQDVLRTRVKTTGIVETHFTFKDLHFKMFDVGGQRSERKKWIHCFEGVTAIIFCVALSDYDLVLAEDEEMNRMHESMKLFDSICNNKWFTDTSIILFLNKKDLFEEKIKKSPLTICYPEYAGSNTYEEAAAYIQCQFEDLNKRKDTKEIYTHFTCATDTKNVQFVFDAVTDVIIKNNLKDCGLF
Outline: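 A drop in FITC polarization marked displacement of the FITC-tagged RGS12 GoLoco peptide (10 nM) from Gαi1 (50 nM). Compounds were incubated 10 min at room temperature in Tris pH 7.5 buffer containing 150 mM NaCl, 0.1 mM GDP and 0.05% NP40; unlabeled peptide titration served as control.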

[16] = qHTS Assay for Identification of Small Molecule Antagonists for NFkB Signaling Pathway (AID 895; active means well fitted inhibition curve with a large enough effect in the signal ratio, with a control signal flat, not every such curve was filed as active; the % refers to the signal ratio)
Outline: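 Beta-lactamase reporter read-out (460 and 530 nm emission ratio, 405 nm excitation, 2 hrs substrate loading RT) after 5 hr stimulation with 10 pM TNF alpha in compound-treated NFkB-bla ME-180 cells in low-serum medium.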

[17] = target: Cytochrome P450 2C9 (Homo sapiens) (UniProt P11712); assay: qHTS Assay for Inhibitors and Substrates of Cytochrome P450 2C9 (AID 883); further: nearly all actives have a fitted effect of over 60% in size
Sequence of Cytochrome P450 2C9 (Homo sapiens) (P11712 whole entry, looked up): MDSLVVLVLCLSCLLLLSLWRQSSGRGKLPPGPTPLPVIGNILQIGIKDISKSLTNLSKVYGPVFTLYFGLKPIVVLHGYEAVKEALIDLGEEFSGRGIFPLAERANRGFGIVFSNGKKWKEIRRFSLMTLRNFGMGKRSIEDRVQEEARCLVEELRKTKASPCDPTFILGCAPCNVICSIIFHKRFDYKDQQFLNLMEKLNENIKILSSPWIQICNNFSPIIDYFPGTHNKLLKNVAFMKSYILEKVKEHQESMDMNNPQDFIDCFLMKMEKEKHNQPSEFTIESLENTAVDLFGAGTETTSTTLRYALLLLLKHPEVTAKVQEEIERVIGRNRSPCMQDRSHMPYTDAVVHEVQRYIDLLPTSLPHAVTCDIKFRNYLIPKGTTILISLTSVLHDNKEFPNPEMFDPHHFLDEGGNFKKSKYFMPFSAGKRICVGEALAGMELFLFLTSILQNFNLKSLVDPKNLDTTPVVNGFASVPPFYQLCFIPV
Outline: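 Turnover of Luciferin-H (100uM, KM) by 10nM human CYP2C9 was measured over 60 min at 37C with NADPH regeneration; inhibitors and some substrates reduce luminescence. Data normalized to sulphaphenazole 57uM.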

[18] = target: Cytochrome P450 2D6 (Homo sapiens) (UniProt P10635); assay: qHTS Assay for Inhibitors and Substrates of Cytochrome P450 2D6 (AID 891); further: nearly all actives have a fitted effect of over 60% in size; further: potency means the concentration at half of the fitted maximal effect
Sequence of Cytochrome P450 2D6 (Homo sapiens) (P10635 whole entry, looked up): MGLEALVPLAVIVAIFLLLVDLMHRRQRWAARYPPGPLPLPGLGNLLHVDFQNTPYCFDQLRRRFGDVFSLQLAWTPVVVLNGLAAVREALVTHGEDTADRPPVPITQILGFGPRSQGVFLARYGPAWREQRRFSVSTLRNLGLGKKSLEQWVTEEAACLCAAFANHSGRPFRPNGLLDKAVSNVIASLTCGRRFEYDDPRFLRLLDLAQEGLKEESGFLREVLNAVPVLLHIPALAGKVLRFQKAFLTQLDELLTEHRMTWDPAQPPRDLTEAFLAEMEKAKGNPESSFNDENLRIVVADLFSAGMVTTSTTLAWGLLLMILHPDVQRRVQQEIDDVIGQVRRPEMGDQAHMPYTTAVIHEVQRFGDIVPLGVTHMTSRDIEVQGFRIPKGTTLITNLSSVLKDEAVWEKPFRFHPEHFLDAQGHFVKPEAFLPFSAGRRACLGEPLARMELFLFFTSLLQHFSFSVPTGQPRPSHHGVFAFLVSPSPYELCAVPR
Outline: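 Luminescent read-out of luciferin formed by 5 nM human CYP2D6 demethylating 30 uM Luciferin-ME EGE (Km level) over 60 min at room temperature after NADPH regeneration addition. Data normalized to full inhibition by 1.43 uM quinidine.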

[19] = target: Cytochrome P450 2C19 (Homo sapiens) (UniProt P33261); assay: qHTS Assay for Inhibitors and Substrates of Cytochrome P450 2C19 (AID 899); further: nearly all actives have a fitted effect of over 60% in size; further: potency means the concentration at half of the fitted maximal effect
Sequence of Cytochrome P450 2C19 (Homo sapiens) (P33261 whole entry, looked up): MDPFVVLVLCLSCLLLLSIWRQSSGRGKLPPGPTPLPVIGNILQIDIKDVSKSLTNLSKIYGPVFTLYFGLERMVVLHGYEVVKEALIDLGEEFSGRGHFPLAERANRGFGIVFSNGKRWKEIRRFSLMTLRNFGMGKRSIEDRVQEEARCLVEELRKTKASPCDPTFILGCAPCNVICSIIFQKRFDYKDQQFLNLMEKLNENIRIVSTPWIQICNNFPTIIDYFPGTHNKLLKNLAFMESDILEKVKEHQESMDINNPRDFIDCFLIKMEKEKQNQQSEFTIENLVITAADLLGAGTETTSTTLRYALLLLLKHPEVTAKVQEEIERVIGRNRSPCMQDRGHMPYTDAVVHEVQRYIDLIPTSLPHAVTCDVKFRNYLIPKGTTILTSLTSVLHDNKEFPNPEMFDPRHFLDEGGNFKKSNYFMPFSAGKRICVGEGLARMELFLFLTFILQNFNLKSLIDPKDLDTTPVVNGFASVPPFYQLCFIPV
Outline: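 Reactions contain 5nM enzyme, 10uM Luciferin-H EGE (KM) and 50mM KPO4; compound preincubates 10 min at 37C, NADPH regeneration starts turnover for 60 min. Luminescence after detection reagent gives activity.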

[20] = target: Cytochrome P450 3A4 (Homo sapiens) (UniProt P08684); assay: qHTS Assay for Activators of Cytochrome P450 3A4 (AID 885); further: nearly all actives have a fitted effect of over 65% in size
Outline: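 Using 20nM recombinant human CYP3A4 in potassium phosphate (200mM), substrate Luciferin-PPXE at 25uM, luminescent luciferin detection followed a 60-min RT NADPH reaction; data scaled to 57 uM ketoconazole.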

Measured: Potency

O=C(CCCCC(=O)Nc1c(I)cc(I)c(C(=O)O)c1I)Nc1c(I)cc(I)c(C(=O)O)c1I
inactive: [1]

NCC(=O)O
inactive: [1]

Nc1c[n+](N2CCOCC2)no1
inactive: [1]

OCc1c[nH]c2ccccc12
not listed: [1] | [15] | [16] | [17] | [18] | [19] | [20]
inactive: all other assays above

NC(N)=NCCCCN=C(N)N
inactive: [1] | [15] | [16]

C[N+](C)(C)CCO
inactive: [1] | [15]
active: [14] 31.6 µM

O=C(NO)c1ccccc1
not listed: [1] | [15] | [16] | [17] | [18] | [19] | [20]
inactive: all other assays above

Cc1ncc(CO)c(CO)c1O
inactive: [1]

COc1cc(C=O)ccc1O
not listed: [1] | [15] | [16] | [17] | [18] | [19] | [20]
inactive: all other assays above

Nc1cccc2c(N)cccc12
not listed: [1] | [14] | [15] | [16] | [17] | [18] | [19] | [20]
inactive: all other assays above

CCCC(=O)c1cc(O)c(O)cc1O
not listed: [1] | [15] | [16] | [17] | [18] | [19] | [20]
inactive: all other assays above

O=C1NC(c2cccc([N+](=O)[O-])c2)=CCN1c1ccccc1O
inactive and 6.31 µM (active): [19]
inactive: [1] | [15] | [17] | [18]

CC(C)N(CCC(=O)c1ccc2ccccc2c1)Cc1ccccc1
active: [18] 2 µM
inactive: [1] | [15] | [20]

Cc1ccc(O)cc1
not listed: [1] | [14] | [15] | [16] | [17] | [18] | [19] | [20]
inactive: all other assays above

CCOC(=O)NNc1nncc2ccccc12
inactive: [1] | [14]

COc1ccccc1N1CCN(CCN2C(=O)CC3(CCCC3)CC2=O)CC1
inactive: [1] | [15] | [20]

CN(C(=O)C(Cl)Cl)c1ccc(OC(=O)c2ccco2)cc1
inactive: [1] | [14]

Oc1ccccc1
not listed: [1] | [15] | [16] | [17] | [18] | [19] | [20]
inactive: all other assays above

Cn1cnc2c(NCc3ccccc3)nc(NCCO)nc21
active: [18] 3.16 µM and 1.26 µM
inactive: [1] | [15] | [17] | [20] | [19]

O=C(c1ccccc1)c1ccccc1
not listed: [1] | [14] | [15] | [16] | [17] | [18] | [19] | [20]
inactive: all other assays above

CN(C)c1cc2c(Nc3ccc4c(cnn4Cc4ccccc4)c3)ncnc2cn1
active: [14] 5.01 µM
inactive: [1] | [15] | [20]

Brc1ccc([C@H]2CN3CCSC3=N2)cc1
inactive: [1] | [15] | [20]

O=C(O)/C=C(\CC(=O)O)C(=O)O
inactive: [1] | [14]

Clc1ccc2c(c1)N=C(N1CCNCC1)c1ccccc1N2
inactive: [1]

CC(C)(C)c1ccc(O)c(O)c1
not listed: [1] | [12] | [15] | [16] | [17] | [18] | [19] | [20]
inactive: all other assays above

— PubChem BioAssay (NCATS)
